For 21 compounds, growth results are on record in PubChem BioAssay (NCI).

What all share (assay): NCI-60 one-dose screen, 48 h (100 = growth as untreated, 0 = no growth, -100 = all killed)
For experiment [1], the system named is DU-145 prostate. As to conditions: 10 µM unless noted.
Experiment [2] has as its system K-562 leukemia. As to conditions: 10 µM unless noted.
Experiment [3] has as its system MALME-3M melanoma. As to conditions: 10 µM unless noted.
The subject of experiment [4] is MDA-MB-231 breast. As to conditions: 10 µM unless noted.
The subject of experiment [5] is RXF 393 renal. As to conditions: 10 µM unless noted.
For experiment [6], the system named is SF-268 CNS. As to conditions: 10 µM unless noted.
Experiment [7] concerns SF-295 CNS. As to conditions: 10 µM unless noted.
Experiment [8] has as its system SF-539 CNS. As to conditions: 10 µM unless noted.
The test system of experiment [9] is UACC-257 melanoma. As to conditions: 10 µM.
Experiment [10] has as its system M14 melanoma. As to conditions: 10 µM unless noted.

Each structure is given as a SMILES string. The panel holds about 83,000 compounds, 20% with a hit somewhere; the sample as a whole holds those more often.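 Compound tested at a single concentration for 48 hours in 96-well plates; a percent growth value below 10 was scored as active.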 A number with no mark means an inactive call. Activity calls are given as the source filed them.

As for `O=C(O)C(Cc1ccccc1)N1C(=O)/C(=C/C(Cl)=C/c2ccc([N+](=O)[O-])cc2)SC1=S` (stereo not drawn), the growth was 35% in experiment [1]; 9.61% (active) in [2]; 3.53% (active) in experiment [3]; 29.5% in [4]; -47.1% (active) in [5]; 19.2% in experiment [6]. Moreover, the growth is 88.8% in experiment [7], 29.6% in experiment [8], 18.1% in [9] and -13.7% (active) in experiment [10].
In the case of `COc1cccc(-c2nc3sccn3c2-c2ccnc(NCCNS(=O)(=O)c3ccccc3)n2)c1`, the growth in [1] was 65.8%; in [2] it was 36.9%; in experiment [3], 66.6%; in experiment [4], 63.5%; in [5], 64.2%; in [6], 62.7%. The growth was 63.6% in experiment [7], 79.9% in experiment [8], 81.4% in [9] and 35.8% in [10].
As for `Cc1ccc(C(=O)c2sc3nc4c(cc3c2N)CCCC4)c(C)c1`, the growth in experiment [1] is 6.18% (active); in experiment [2] it was 11.9%; in experiment [3] it was 27%; in [4], 21.3%; in [5], -16% (active); in experiment [6], 44.1%. Besides, the growth in [7] is -4.3% (active); in [8] it was -25% (active); in [9], 57.6%; in experiment [10], 30.6%.
As to `CCOC(=O)C(Cc1ccccc1)n1c(O)c(C=Nc2ccc(C(=O)OCCN(CC)CC)cc2)sc1=O` (stereo not drawn), the growth in experiment [1] was 106%; in experiment [2], 89.3%; in [3] it was 90.1%; in [4], 89.3%; in experiment [5], 84.7%; in experiment [6], 97.2%. Moreover, the growth was 104% in experiment [7], 86.5% in experiment [8], 77.4% in experiment [9] and -36.1% (active) in [10].
Consider `COc1cc2nc(SCc3cc(OC)c(OC)c(OC)c3)n(Cc3ccccc3)c(=O)c2cc1OC`, for which the growth in experiment [1] was 49.8%; in experiment [2] it was 10.2%; in experiment [3], 21.9%; in [4], 36%; in experiment [5] it was 4.55% (active); in experiment [6] it was 37.9%. For the same compound, the growth in [7] is 19.7%; in experiment [8] it was -6.22% (active); in experiment [9], 63.3%; in experiment [10], 14.9%.
On to `COc1ccc(S(=O)(=O)NCCNc2nccc(-c3c(-c4ccccc4)nc4sccn34)n2)cc1`, for which the growth was 20.2% in [1]; 18.5% in experiment [2]; 60.9% in experiment [3]; 36.6% in experiment [4]; 30.8% in [5]; 20.5% in experiment [6]. In addition, the growth was 16.6% in [7], 45.3% in [8], 46% in experiment [9] and 29.4% in experiment [10].
As to `Cc1cccc(-n2c(C)nc3ccc(NC(=O)NCCCl)cc3c2=O)c1`, the growth in experiment [1] is 104%; in experiment [2] it was 112%; in [3], 115%; in experiment [4] it was 111%; in experiment [5] it was 102%; in experiment [6], 95.1%. The growth in experiment [7] was 99.6%; in experiment [8] it was 99%; in experiment [9], 97.2%; in experiment [10] it was 98.7%.
Consider `COc1cc(NC(=O)CSc2nc3ccc(C)cc3c(=O)n2-c2ccccc2)cc(OC)c1OC`, for which the growth was 110% in experiment [1]; 87.1% in experiment [2]; 90.5% in [3]; 77.3% in experiment [4]; 86.2% in experiment [5]; 86.2% in experiment [6]. In addition, the growth was 92.2% in experiment [7], 93.6% in experiment [8], 83% in experiment [9] and 79.9% in experiment [10].
Take `C=C1C(=O)O[C@H]2[C@H]1CC/C(COC(=O)NCc1cc(OC)c(OC)c(OC)c1)=C\CC[C@@]1(C)O[C@@H]21`: the growth was 43.3% in experiment [1]; 16.3% in [2]; 101% in experiment [3]; 56.5% in experiment [4]; 60.4% in [5]; 68.5% in experiment [6]. The growth was 99.4% in experiment [7], 65.1% in experiment [8] and 49.9% in experiment [10].
Turning to `O=C1c2ccccc2C(=O)c2c1oc1oc3c(c(=O)c21)c(=O)n(-c1ccccc1)c1ccccc31`, the growth in [1] was 94.4%; in experiment [2] it was 26.8%; in experiment [3], 42%; in experiment [4] it was 97.3%; in experiment [5] it was -14.1% (active); in experiment [6], 34.3%. Moreover, the growth in experiment [7] is 18.4%; in experiment [8] it was -5.45% (active); in experiment [9], 101%; in experiment [10], 44.7%.
Regarding `COc1cccc2nc(Nc3ccc(NC(=O)c4ccc5ncccc5c4)cc3)ccc12`, the growth in [1] is 89.6%; in experiment [2], 60.1%; in [3], 70.2%; in experiment [4] it was 68.3%; in experiment [5], 30%; in experiment [6], 82.8%. Besides, the values for the growth in experiment [7], in [8] and in experiment [10] were 6.41% (active), 48.1% and 92.6%, respectively.
`C=C1C(=O)O[C@H]2[C@H]1CC/C(Cn1cc(-c3ccc(N)cc3)nn1)=C\CC[C@@]1(C)O[C@@H]21`: the growth is 4.28% (active) in [1]; 6.36% (active) in [2]; -23.1% (active) in experiment [3]; 4.85% (active) in experiment [4]; -67.1% (active) in experiment [5]; 16.6% in experiment [6]. Further, the growth in [7] is 67.6%; in [8], -18.7% (active); in [10] it was -18.2% (active).
As for `CCC(=O)Oc1ccc2c(c1)CC[C@@H]1[C@@H]2CC[C@]2(C)C[C@H](OC(=O)CC)C[C@@H]12`, the growth was 79.2% in experiment [1]; 29.4% in experiment [2]; 80.1% in [3]; 71.4% in experiment [4]; 86.2% in experiment [5]; 80.1% in experiment [6]. Also, the growth in [7] is 51.6%; in experiment [8], 76.6%; in [10], 50.5%.
As for `CC/C=C\C[C@H](O)C/C=C1/C(=O)C(Cl)=C[C@@H]1C/C=C\CCCC(=O)OC`, the growth is -67.1% (active) in experiment [1]; 2.41% (active) in [2]; -9.56% (active) in [3]; -55.2% (active) in experiment [4]; -62.8% (active) in experiment [5]; -35% (active) in [6]. Moreover, the growth in experiment [7] is -19.6% (active); in experiment [8] it was -4.69% (active); in [10], -32.4% (active).
With `CC1CCN(C(=O)CSc2nc3sc4c(c3c(=O)[nH]2)CCCC4)CC1`, the growth in [1] was 101%; in [2], 86.1%; in experiment [3] it was 109%; in experiment [4], 105%; in experiment [5], 117%; in [6] it was 113%. The growth in [7] was 88.4%; in experiment [8], 98.2%; in experiment [10] it was 109%.
As for `CC1Cc2c(N(C)C)ncnc2N(C)c2ccc(Cl)cc21` (stereo not drawn), the growth in [1] is 52.4%; in [2], 14.3%; in experiment [3] it was 51.4%; in [4], 55%; in experiment [5], 42.6%; in experiment [6] it was 44.5%. Further, the growth in experiment [7] was 3.45% (active); in experiment [8], 4.81% (active); in experiment [10] it was 22.2%.
With `CC(Br)C(Br)c1cc2c(cc1Br)OCO2` (stereo not drawn), the growth in experiment [1] is 108%; in experiment [2] it was 112%; in experiment [3], 100%; in [4], 110%; in experiment [5], 104%; in [6], 99.6%. For the same compound, the growth in experiment [7] is 98.5%; in experiment [8] it was 91.1%; in experiment [10], 94.3%.
With `CN(C)C1CCC(NC2=CC(=O)C=CC2=O)CC1` (stereo not drawn), the growth in experiment [1] was 107%; in experiment [2], 111%; in experiment [3], 115%; in experiment [4], 109%; in experiment [5], 118%; in experiment [6], 99.9%. The figures for the growth in experiment [7], in [8] and in experiment [10] were 128%, 112% and 107%, respectively.
Regarding `COC(=O)CCCCN=Cc1c(O)c(O)c(C(C)C)c2cc(C)c(-c3c(C)cc4c(C(C)C)c(O)c(O)c(C=NCCCCC(=O)OC)c4c3O)c(O)c12`, the growth in experiment [1] is 24.3%; in experiment [2], 10.3%; in experiment [3], 42.5%; in experiment [4], 6.38% (active); in [5], 8.84% (active); in [6] it was 24.2%. In addition, the growth in experiment [7] was 2.79% (active); in experiment [8] it was 24.2%; in [10], 22.9%.
Regarding `Cc1ccc2nc(-c3c(N)n[nH]c3CCCO)[nH]c(=O)c2c1`, the growth was 121% in [1]; 102% in [2]; 137% in experiment [3]; 99.5% in experiment [4]; 167% in experiment [5]; 104% in experiment [6]. The growth was 114% in experiment [7], 96.4% in experiment [8] and 102% in [10].
As for `C=C1C(=O)O[C@H]2[C@H]1CC/C(Cn1cc(-c3ccccc3C(F)(F)F)nn1)=C\CC[C@@]1(C)O[C@@H]21`, the growth was -95.4% (active) in experiment [1]; -13% (active) in experiment [2]; -59.3% (active) in experiment [3]; -33.4% (active) in [4]; -72.3% (active) in experiment [5]; -4.71% (active) in experiment [6]. Moreover, the growth in experiment [7] is 58.8%; in [8], -74.9% (active); in experiment [10], -79.1% (active).
